Test results reported in PubChem BioAssay AID1578 (Sanford-Burnham Center for Chemical Genomics, 2009).
Out of some 290,000 compounds screened, about 3,000 (1%) were called active. The sample holds actives, similar compounds and a random draw of the others, so the mix is not that of the screen. No stated cut-off is given here; in the data, active means inhibition mostly above about 36% (no sharp cut-off); inactive means mostly below about 34%.

Assay: inhibition of NOD1-driven NF-kB reporter – cell-based, luminescence, uHTS, primary screen (AID 1578);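 further: HEK-293T reporter cells stimulated with the NOD1 agonist gamma-tri-DAP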
Conditions: NOD1-driven NF-kB luciferase reporter cells, at 4 µM, active compounds read high

| Structure (SMILES) | inhibition |
| --- | --- |
| Fc1ccccc1/C=N/NC(=S)Nc1ccc(Cl)cc1Cl | -13.3% (inactive) |
| COc1ccc(C(=O)C[n+]2ccc3ccccc3c2C)cc1 | -2.3% (inactive) |
| O=C1c2ccccc2NC(c2cccs2)N1NS(=O)(=O)c1ccccc1 (centres undefined) | -22.6% (inactive) |
| O=C(Nc1cccc(Cl)c1)c1cccnn1 | -9.2% (inactive) |
| COCCNC(=O)[C@@]1(C)C=C[C@@H](Cc2ccccc2)N1C(=O)c1ccccc1 | -45.4% (inactive) |
| COc1cc(-c2nc(-c3ccccn3)no2)cc(OC)c1OC | -30.9% (inactive) |
| CC1Cc2ccccc2N1C(=O)CN1CCC(n2nnc3cc(C(F)(F)F)ccc32)CC1 (centres undefined) | 23.9% (inactive) |
| COC(=O)c1ccc(CSc2cc(C)c3cc(C)cc(C)c3n2)o1 | 48.3% (active) |
| COc1ccccc1OCCCOc1ccc(/C=C2\SC(=O)NC2=O)cc1OC | 54.4% (inactive) |
| CC(C)(C)c1ccc(C(=O)N2CCCN(c3ccc([N+](=O)[O-])cn3)CC2)cc1 | -3.4% (inactive) |
| COc1cccc(OCc2cc(C(=O)N(C)C3CC(C)(C)NC(C)(C)C3)no2)c1 | -22.6% (inactive) |
| Cc1cccc(CC(=O)OCn2nnc3ccccc3c2=O)c1 | -15.8% (inactive) |
| CCOC(=O)C1=C(C)n2c(s/c(=C/c3cccc([N+](=O)[O-])c3)c2=O)=NC1c1ccc(O)c(OC)c1 (centres undefined) | 95.3% (active) |
| COc1ccc(NS(=O)(=O)c2ccc(Br)cc2)cn1 | -35.5% (inactive) |
| COc1ccc(C(=O)NCCOC(C)C)cc1OC1CCN(C(C)=O)CC1 | -13.7% (inactive) |
| Cc1c(CCC(=O)O)c(=O)n2c([nH]c3ccccc32)c1C#N | 0.9% (inactive) |
| CCOC(=O)N1CCN(C(=S)Nc2ccc3nc(N4CCN(CC)CC4)cc(C)c3c2)CC1 | -21% (inactive) |
| O=C(O)c1ccc(/C=C(\c2nc3ccccc3[nH]2)c2nc3ccccc3s2)cc1 | 4.6% (inactive) |
| Cc1ccc(-n2c(SCC(=O)Nc3ncc(Cl)cc3Cl)nc3ccccc32)cc1 | 59.3% (inactive) |
| O=C(NCC(=O)N(c1ccc(Cl)cc1)C(C(=O)NC1CCCC1)c1ccncc1)c1ccco1 (centres undefined) | -13.1% (inactive) |
| CC(Sc1n[nH]c(N)n1)C(=O)NC1CCCCC1C (centres undefined) | -7.3% (inactive) |
| COc1ccc(OC)c(Nc2nc(-c3c(C)nc4ncccn34)cs2)c1 | -9.4% (inactive) |
| CCOCCCNC(=S)NNC(=O)CCn1nc(C)c(Br)c1C | -19.5% (inactive) |
| O=C(CCNS(=O)(=O)c1ccccc1)N1CCOCC1 | -19.5% (inactive) |
| O=C(Nc1ccccn1)c1ccc(Br)c(S(=O)(=O)N2CCCC2)c1 | -39% (inactive) |

| Structure (SMILES) | inhibition |
| --- | --- |
| CCC(O)C1CCN(C(=O)c2cc(COc3ccc4ncccc4c3)on2)CC1 (centres undefined) | 52.9% (inactive) |
| Cc1ccc(S(=O)(=O)NC(C)(C)CSc2ncccn2)cc1 | -3.5% (inactive) |
| CC(=O)Nc1ccc(NC(=O)c2nc(S(=O)(=O)Cc3cccc(C)c3)ncc2Cl)cc1 | 8.3% (inactive) |
| CNC(=S)N/N=C/c1cc(C)ccc1C | -38.3% (inactive) |
| CCCCc1ccc(NC(=O)C(=O)NCCN2CCN(Cc3ccc([N+](=O)[O-])cc3)CC2)cc1 | 34.7% (active) |
| COc1ccc(/C=N/NC(=O)C2C(C=C(Cl)Cl)C2(C)C)c(OC)c1 (centres undefined) | -24.6% (inactive) |
| O=[N+]([O-])c1cc(C(F)(F)F)ccc1Sc1ccccn1 | -1.5% (inactive) |
| CCC1CCCCN1S(=O)(=O)c1ccc(NC(=O)c2cccnc2)cc1 (centres undefined) | 30.5% (inactive) |
| COC(=O)c1ccc(Sc2nnnn2-c2ccccc2)c([N+](=O)[O-])c1 | 48.6% (inactive) |
| CCOC(=O)c1ccc(NC(=O)C2(c3ccccc3)CCCC2)cc1 | 14% (inactive) |
| CCCn1c2ccccc2c2cnn(CC(=O)NC3CCCCC3)c(=O)c21 | -26.9% (inactive) |
| COc1cccc(OCC(O)CNC(C)c2ccccc2)c1 (centres undefined) | -39.9% (inactive) |
| C=CCn1c(Oc2cccc(C)c2)nc2c1c(=O)n(C)c(=O)n2C | -2.9% (inactive) |
| CCN1CCc2c(OCc3ccc(C)cc3)cccc2C1=O | 2.6% (inactive) |
| COc1ccc(C2CC(c3cccs3)=NN2S(C)(=O)=O)cc1 (centres undefined) | -18% (inactive) |
| Cc1cc(C)c(NC(=S)N(CCCN2CCN(C)CC2)Cc2cccs2)c(C)c1 | -25.1% (inactive) |
| Cc1ccc2oc(/N=C(\N)NC(=O)C3CC3)nc2c1 | -13.8% (inactive) |
| COC(=O)c1ccccc1NC(=O)Cn1cnc2cc(C)c(C)cc21 | -3.9% (inactive) |
| O=C(CCn1nnc2ccccc21)N1CCN(c2ccccc2)CC1 | 7.2% (inactive) |
| CN(C)/C=C(\C=N\OCc1ccc(Cl)cc1Cl)C(=O)Nc1ccc(Cl)c(Cl)c1 | 95.7% (active) |
| COc1cccc2cc(-c3cc(=O)oc4cc(C)c(OCC(C)=O)cc34)oc12 | 71.3% (active) |
| COCCN(C(=O)CCC(=O)Nc1cc(C)on1)C(C(=O)NC1CCCC1)c1ccccc1C (centres undefined) | -13.7% (inactive) |
| O=C(/C=C\Nc1ccc2c(c1)OCO2)c1ccc2c(c1)OCO2 | -48.7% (inactive) |
| Cc1cc(/C=c2\sc3nc4ccccc4n3c2=O)c(C)n1-c1ccc(C(=O)O)cc1 | 20.6% (inactive) |
| O=c1cc(C(F)(F)F)[nH]c(=S)n1-c1ccccc1 | -3.4% (inactive) |

| Structure (SMILES) | inhibition |
| --- | --- |
| COc1ccccc1-c1cc(C(=O)N/N=C/c2sccc2C)c2ccccc2n1 | -11.4% (inactive) |
| Cc1csc(CNC(=O)c2ccc(OC3CCN(CCc4ccccc4)CC3)cc2)n1 | -16.3% (inactive) |
| CCOC(=O)c1ccc(NC(=S)N2CCN(CCNC3=CC(=O)CC(C)(C)C3)CC2)cc1 | -30.1% (inactive) |
| O=C(NCCc1ccccc1)C1CCC(=O)N1CCc1ccccc1 (centres undefined) | 2% (inactive) |
| Fc1ccccc1COc1ccc(Br)cc1CNCc1ccncc1 | 72.9% (active) |
| O=C(CNS(=O)(=O)c1cccc2nsnc12)NCc1ccc(Cl)cc1 | 47.4% (active) |
| COc1ccc(N2C(=O)c3ccccc3NC2c2cccnc2)cc1 (centres undefined) | -14.4% (inactive) |
| Cc1cc(C)n(-c2ccc(C(=O)Nc3sccc3C(N)=O)cc2)n1 | -77.9% (inactive) |
| O=C(N/N=C/c1cccc(OC(=O)c2cccc(Br)c2)c1)c1ccncc1 | -35% (inactive) |
| CN(Cc1cccs1)c1nc(-c2cccnc2)nc2ccccc12 | -37.4% (inactive) |
| Cc1nc2ccccn2c1-c1ccnc(SCc2ccc(Cl)cc2)n1 | 37.7% (active) |
| COc1ccc(-c2cn(-c3ccccc3)c(=S)[nH]2)cc1OC | -4.4% (inactive) |
| CCN1CCN(S(=O)(=O)c2cc(OCC(=O)NC3CCCCC3)c(C)cc2Cl)CC1 | 26.3% (inactive) |
| CCN1C(=O)c2ccccc2Sc2ccc(C(=O)NC(C)C)cc21 | 0.6% (inactive) |
| CC[n+]1c(/C=C/c2ccc(N(C)C)cc2)ccc2ccccc21 | 0.8% (inactive) |
| O=C(NCc1cccnc1)c1ccc2c(c1)C(=O)N(Cc1ccccc1)C2=O | -4.4% (inactive) |
| CCC(=O)N1c2ccc(S(=O)(=O)N3CCN(C)CC3)cc2CC1C (centres undefined) | -8.9% (inactive) |
| CCc1nnc(NC(=O)CC23CC4CC(CC(Br)(C4)C2)C3)s1 | -2.7% (inactive) |
| O=C(Nc1ccc(-c2nc3ccccc3o2)cc1)c1cccnc1 | -1.6% (inactive) |
| O=C1Nc2cc(Cl)c(Cl)cc2N(O)N1c1ccc(Cl)cc1 | 11.5% (inactive) |
| Cc1cccn2c(=O)c3cc(S(=O)(=O)c4ccc(Br)cc4)c(=N)n(C4CCCC4)c3nc12 | -42.6% (inactive) |
| O=C(NCCc1c[nH]c2ccccc12)c1ccc([N+](=O)[O-])cc1 | -37.7% (inactive) |
| CCCNC(=O)C/C(C)=N/NC(=O)COc1ccc(C)cc1Br | 83.4% (active) |
| COc1ccc(CNC(=O)c2cc3cccc(OC)c3oc2=N)cc1 | 4.1% (inactive) |
| Cc1[nH]c(C)c(S(=O)(=O)NCc2ccc(Cl)cc2)c1C(=O)N1CCCC1 | -23.5% (inactive) |

| Structure (SMILES) | inhibition |
| --- | --- |
| Cc1ccc(C(C)NC(=S)NCc2ccc(F)cc2)c(C)c1 (centres undefined) | 29.2% (inactive) |
| O=C(c1ccco1)N1CCN(c2nc(C3CC3)nc3c2nnn3Cc2ccccc2Cl)CC1 | 44.4% (active) |
| CCc1cccc(C)c1NC(=O)C(c1ccccc1)N1CCC1=O (centres undefined) | -22.7% (inactive) |
| COc1ccc(C2C=C(Nc3ccccc3)C(=O)N2c2ccccc2)cc1OC (centres undefined) | 4.9% (inactive) |
| CCOc1ccc(C(=O)COC(C)=O)cc1 | 3.9% (inactive) |
| Cc1nnc(SCc2cn3ccsc3n2)n(N)c1=O | 8.4% (inactive) |
| COc1ccc(/C=C/c2ccc3c(Br)ccc(O)c3n2)cc1 | 0.6% (inactive) |
| O=C(Nc1nc(-c2ccc(Br)cc2)cs1)c1cccnc1 | -26.9% (inactive) |
| Cc1ccc2c(c1)C(=O)c1c(C(=O)O)cccc1-2 | -14.6% (inactive) |
| CCc1nc(SCC(=O)Nc2ccccc2C(=O)OC)n[nH]1 | -16.5% (inactive) |
| CCCCNC(=S)N(C)/N=C/c1ccc(F)cc1 | 100% (active) |
| COC(=O)C1CC(c2ccc(Cl)cc2)=NO1 (centres undefined) | -38.4% (inactive) |
| COc1cccc2cc(C(=O)OC3CCN(C)CC3)c(=O)oc12 | -29.1% (inactive) |
| O=c1cc(C(F)(F)F)[nH]c2c(C(F)(F)F)cccc12 | 72.8% (active) |
| S=C(NCc1ccc(Cl)cc1)NN1CCOCC1 | -24.6% (inactive) |
| COc1ccc(-n2c(C)cc(/C=C3/SC(=O)N(CC(=O)N4CCOCC4)C3=O)c2C)cc1 | -15% (inactive) |
| COc1cc(/C=C(\C#N)C(=O)NC2CCCCC2C)ccc1OS(=O)(=O)c1ccc(C)cc1 (centres undefined) | 75.9% (active) |
| CN(Cc1cccnc1)C(=O)c1cc(COc2ccc3c(c2)CCCC3)on1 | -46.9% (inactive) |
| COCCSc1nnc(NC(=O)Cc2ccc(OC)cc2)s1 | -20.4% (inactive) |
| O=C(CCN1C(=O)[C@@H]2Cc3ccccc3CN2C1=O)NCc1ccc(Cl)cc1 | -7.8% (inactive) |
| Cc1cccc(Nc2ncnc(N)c2[N+](=O)[O-])n1 | 28.6% (inactive) |
| COc1ccc(F)cc1S(=O)(=O)NCCN1CCOCC1 | 15.5% (inactive) |
| C/C=C(/C)C(=O)OC(C)(C)[C@@H]1Cc2c(ccc3ccc(=O)oc23)O1 | -44.4% (inactive) |
| CCn1c(=O)c(C(=O)NCc2ccccc2)c(O)c2ccccc21 | -12.4% (inactive) |
